Measurements published in PubChem BioAssay (NCI).
About 83,000 compounds went through this panel and 20% of them were active in at least one assay; those are over-represented in the sample as a whole.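 Activity criterion: percent growth below 10, measured after cells in 96-well plates were exposed to a single compound concentration for 48 hours.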 Values without a mark were called inactive. Activity calls are given as the source filed them. Where a SMILES comes first, the peptide text is derived from it. [ ]: non-standard residue; d: D form. ξ: configuration not given here. ξD = NC(CC(=O)O)C(=O)O

What was measured:
Assay in all cases: NCI-60 one-dose screen, 48 h (100 = growth as untreated, 0 = no growth, -100 = all killed)
Details in all cases: 10 µM unless noted
RPMI-8226 leukemia = tested on: RPMI-8226 leukemia
OVCAR-8 ovarian = tested on: OVCAR-8 ovarian
OVCAR-5 ovarian = tested on: OVCAR-5 ovarian
OVCAR-4 ovarian = tested on: OVCAR-4 ovarian
SK-OV-3 ovarian = tested on: SK-OV-3 ovarian
IGROV1 ovarian = tested on: IGROV1 ovarian
OVCAR-3 ovarian = tested on: OVCAR-3 ovarian
HS 578T breast = tested on: HS 578T breast
NCI/ADR-RES ovarian = tested on: NCI/ADR-RES ovarian

Structure (SMILES)	growth (RPMI-8226 leukemia)	growth (OVCAR-8 ovarian)	growth (OVCAR-5 ovarian)	growth (OVCAR-4 ovarian)	growth (SK-OV-3 ovarian)	growth (IGROV1 ovarian)	growth (OVCAR-3 ovarian)	growth (HS 578T breast)	growth (NCI/ADR-RES ovarian)
N#C/C(=N\Nc1ccc(Cl)cc1)C(=O)C1CC1	44.4%	63.3%	91.9%	31.2%	65.6%	54.2%	39.8%	23.7%	79.8%
Cc1nc([N+](=O)[O-])c(Sc2nncc(-c3ccccc3)n2)n1C	62.5%	89.4%	79.7%	83.7%	109%	89.7%	78.5%	99.1%	81.3%
O=C(/C=C/c1ccccc1)c1ccccc1O	26.6%	87.7%	91.1%	87.6%	107%	76.5%	89%	94.7%	93.8%
c1ccc2sc(SSN3CC4CCC(CC4)C3)nc2c1	111%	106%	112%	102%	108%	14.6%	150%	92.7%	108%
CCCCCCCCCCCCCCCc1ccc(C(=O)C[n+]2ccccc2)cc1	-62.2% (active)	-46.7% (active)	-44.1% (active)	34.9%	-50.7% (active)		-93.1% (active)	-37.3% (active)	-21.5% (active)
Cc1cc(C(=O)c2ccc(Cl)cc2)ccc1O	73.3%	85.9%	99%	79.2%	110%	117%	98.8%	116%	92.2%
CCN1/C(=C/C(C)=C/c2sc3ccc4ccccc4c3[n+]2CC)Sc2ccc3ccccc3c21		-68.7% (active)	-91.7% (active)	-76.9% (active)	-99% (active)	-88.4% (active)	-94.5% (active)	-66.8% (active)	-19.3% (active)
CN(C)CC(C)(CN(C)C)C(=O)/C=C/c1c(Cl)cccc1Cl	-4.62% (active)	-26.2% (active)	53.1%	62.2%	91.9%	73.6%	-31.3% (active)	71.9%	-29.7% (active)
O=C(c1ccccc1)c1ccc(O)c2ncccc12		8.06% (active)	68%	15.4%	49.8%	17%	-36.7% (active)	52.7%	2.55% (active)
CCC1C[N+]2=C(c3cc(OC)c(OC)cc3CC2)c2c1cc1n2CCc2cc(OC)c(OC)cc2-1 (stereo unspecified)		32.4%	79.7%	14.7%	94.9%		10%	42.4%	101%
Cc1cc2nc(CC(=O)c3ccncc3)c(=O)[nH]c2cc1C		102%	97.2%	93.8%	104%	105%	112%	66.8%	96.8%
O=C(Cc1nc2cc(Cl)c(Cl)cc2nc1CC(=O)c1cccnc1)c1cccnc1	45.1%	77.6%	103%	83.9%	94.7%	73.6%	78.5%	76%	76.4%
CCCCCCCCCCCC[n+]1ccccc1 (tested in a mixture with another compound)	-56.2% (active)	-30.2% (active)	-22.6% (active)	4% (active)	-18.4% (active)		-63.1% (active)	-28.7% (active)	55.3%
Nc1nc2ncc(CNc3ccc(C(=O)NC(CCC(=O)NC(CCC(=O)NC(CCC(=O)NC(CCC(=O)NC(CCC(=O)O)C(=O)O)C(=O)O)C(=O)O)C(=O)O)C(=O)O)cc3)nc2c(=O)[nH]1 (stereo unspecified)	112%	101%	110%	111%	101%	103%	118%	90.1%	119%
CCc1cccc(CC)c1N1C(=O)C=CC1=O		112%	116%	111%	121%		97%	108%	118%
CCOC(=O)C1=C(C(=O)c2ccccc2)C(c2cccc([N+](=O)[O-])c2)C(C(=O)c2ccccc2)=C(C(=O)OCC)N1	32.8%	96.8%	87.7%	92.2%	96.8%	97.5%	96.1%	90.1%	90.9%
CCC1CCCCN1C(=S)N/N=C(\C)c1ccccn1 (stereo unspecified)		9.93% (active)	30.1%	-50.2% (active)	8.27% (active)	2.61% (active)	-18.9% (active)	-3.92% (active)	5.77% (active)
CCc1oc2ccccc2c1C(=O)c1cc(Br)c(O)c(Br)c1	34.7%	79.2%	124%	67%	95.8%	72.2%	58.2%		44.1%
O=C(Cc1nc2cc(Cl)c(Cl)cc2nc1CC(=O)c1ccccc1)c1ccccc1	25.7%	73.3%	77.5%	74.4%	77.4%	61%	81.5%	58.8%	74.6%
NC(=S)N/N=C\c1nccc2c(N)cccc12		15.8%	48%	40.7%	16.6%	10.9%	42.6%	57.6%	10.8%
Nc1cccc2cccc([N+](=O)[O-])c12	98.5%	108%	113%	94.8%	103%	118%	124%	103%	103%
NCC(=O)NC(CC(=O)O)C(=O)O (stereo unspecified) (H-Gly-[ξD]-OH)	111%	107%	107%	104%	108%	107%	125%	99%	104%
CCN(CC)c1ccc(/C=C\C(=O)c2ccc(NC(C)=O)cc2)cc1	76.9%	76%	68.5%	90.6%	69.2%	75.5%	104%	55.1%	37.9%
COc1ccc2nc3cc([N+](=O)[O-])ccc3c(NNc3ccccc3)c2c1	62.1%	81.7%		72.8%	71.9%	88.2%	72.6%		84.6%
CN(C)c1ccc(/C=C/c2nccc3ccccc23)cc1	72%	87.9%	89.4%	103%	99.2%	78.5%	81.6%	94.1%	78.4%
CCOC(=O)c1[nH]c(C#N)c(C(=O)OCC)c1C		94.8%	102%	97.7%	117%	101%	114%	124%	106%
CC(C)(C)c1ccc(CCO)cc1	112%	95.8%	91.4%	99.4%	100%		116%	135%	101%
COc1ccc(NC(=O)/C(=C/N2C(=O)/C(=C/c3ccc(OC)c(OC)c3)NC2=S)C(C)=O)cc1	76.6%	80.8%	99.3%	85.1%	55.9%	74.7%	79%	40.7%	77.6%
